Data from PubChem BioAssay AID540356 (Broad Institute, 2011).
The campaign covered roughly 2,500 compounds. About 360 (14%) were called active.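 Rule for the calls: active = signal-lowering compounds whose fitted half-maximal concentration AC50 is no higher than ten times their top tested concentration; inconclusive = flat curve with 30 to 70% inhibition, or poor fit; inactive = flat within 30%, signal increase, or AC50 above limit.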 These entries were drawn from the full list.

assay: HRP/luminol detection interference without ALR, dose response, artefact control for ALR inhibitor project, biochemical, luminescence, no ALR or DTT, cherry-pick (AID 540356); conditions: HRP/H2O2 luminol luminescence counterscreen; series mostly up to 10 µM; activity change, negative = inhibition: at the top concentration;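 for activity change, negative = inhibition: 0% = median of neutral control wells and -100% = median of quercitin 100 µM wells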

Row | Compound | AC50 | activity change, negative = inhibition
1 | O=C(O)C12C3CCCC1C32c1ccccc1 (stereo not given) |  | 0.261% (inactive)
2 | Cc1ccc(/C=C2\C(=O)NC(=O)N(CCc3ccc(F)cc3)C2=O)s1 |  | 2.22% (inactive)
3 | CC1=NN(c2ccccc2)C(=O)C1/C=C1/C(=O)NC(=O)N(c2cc(C)cc(C)c2)C1=O (stereo not given) |  | 0.554% (inactive)
4 | CCCN1CCc2cccc3c2[C@H]1Cc1ccc(O)c(O)c1-3 | 9.91 µM (active) | 
5 | CNCCc1ccc(O)c(O)c1 |  | -17% (inactive)
6 | Cn1c(O)c(/C=N/Nc2ccccc2)c(=O)n(C)c1=O | 1.32 µM (active) | 
7 | CCNc1ccc(P(=S)(N(C)C)N(C)C)cc1 |  | -0.242% (inactive)
8 | Cc1ccc(/C=C2\C(=O)NC(=O)N(Cc3ccccc3Cl)C2=O)o1 |  | -6.1% (inactive)
9 | C/C(CCc1c[nH]c2ccccc12)=N\O |  | -1.34% (inactive)
10 | NCCc1ccc(O)c(O)c1 | 6.13 µM (active) | 
11 | N/C(=N\[N+](=O)[O-])N/N=C/c1ccc(O)cc1 |  | -14.1% (inactive)
12 | CCc1ccc(N2C(=O)NC(=O)/C(=C\C=C\c3ccco3)C2=O)cc1 |  | 2.01% (inactive)
13 | C=CCN1C(=O)NC(=O)/C(=C\c2ccc(-c3ccccc3[N+](=O)[O-])o2)C1=O |  | 1.87% (inactive)
14 | CN=C(SCc1ccccc1)c1c(O)n(C)c(=O)n(C)c1=O |  | 1.96% (inactive)
15 | CC(=O)Nc1ccccc1OP1(=O)COc2ccccc2OC1 |  | 3.51% (inactive)
